# What was measured:
# Assay in all cases: PBM binding z-score (relative to random genomic background probes); higher = stronger binding; sequences stand for … in GC…GCGATTGACAGCGTAGAATGAAGG
# [1] = tested on: PPARg:RXRa DBDmut IVT, anti-RXR (DBD mutation: RXRa K156A/R161A, NR concentration 270 nM, RXRa partner concentration 90 nM)
# Method in brief: (§1)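 Random background probes are the reference for binding z-scores. These scores derive from regression-normalized fluorescence on custom Agilent 4×180K protein-binding microarrays incubated 1 h with ligand-free nuclear receptor dimers. Binding was detected with antibodies against each partner (one per run).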
# [2] = tested on: PPARg:RXRa IVT, anti-PPARg (NR concentration 270 nM, RXRa partner concentration 90 nM)
# Method in brief: as §1
# [3] = tested on: PPARg DBDmut:RXRa IVT, anti-PPARg (DBD mutation: PPARg1 K132A/R137A, NR concentration 270 nM, RXRa partner concentration 90 nM)
# Method in brief: as §1
# [4] = tested on: PPARg DBDmut IVT, anti-PPARg (DBD mutation: PPARg1 K132A/R137A, NR concentration 270 nM)
# Method in brief: as §1
# [5] = tested on: PPARg homodimer (NR concentration 180 nM)
# Method in brief: as §1
# [6] = tested on: PXR:RXRa (NR concentration 270 nM, RXRa partner concentration 90 nM)
# Method in brief: as §1
# [7] = tested on: PXR homodimer (NR concentration 270 nM)
# Method in brief: as §1
# [8] = tested on: RARa:RXR (NR concentration 270 nM, RXRa partner concentration 90 nM)
# Method in brief: as §1
# [9] = tested on: RARa homodimer (NR concentration 270 nM)
# Method in brief: as §1
# [10] = tested on: RARb:RXRa (NR concentration 270 nM, RXRa partner concentration 90 nM)
# Method in brief: as §1
# [11] = tested on: RARb homodimer (NR concentration 270 nM)
# Method in brief: as §1
# [12] = tested on: RARg:RXRa (NR concentration 270 nM, RXRa partner concentration 90 nM)
# Method in brief: as §1
# [13] = tested on: RARg homodimer (NR concentration 270 nM)
# Method in brief: as §1
# [14] = tested on: RXRa DBDmut IVT, anti-RXR (DBD mutation: RXRa K156A/R161A, NR concentration 90 nM)
# Method in brief: as §1
# [15] = tested on: RXRa homodimer (NR concentration 180 nM)
# Method in brief: as §1
# [16] = tested on: THRa:RXRa (NR concentration 90 nM, RXRa partner concentration 90 nM)
# Method in brief: as §1
# [17] = tested on: THRa homodimer (NR concentration 90 nM)
# Method in brief: as §1
# [18] = tested on: VDR homodimer (NR concentration 270 nM)
# Method in brief: as §1
Sequence,PBM binding z-score [1],PBM binding z-score [2],PBM binding z-score [3],PBM binding z-score [4],PBM binding z-score [5],PBM binding z-score [6],PBM binding z-score [7],PBM binding z-score [8],PBM binding z-score [9],PBM binding z-score [10],PBM binding z-score [11],PBM binding z-score [12],PBM binding z-score [13],PBM binding z-score [14],PBM binding z-score [15],PBM binding z-score [16],PBM binding z-score [17],PBM binding z-score [18]
CCTACTGGGCCACGAAAGGGCATTGATTCAGTGA,5.38,5.14,0.311,0.299,-0.0604,0.616,-0.539,0.471,-0.24,1.69,1.74,0.854,1.12,-0.586,0.314,1.07,-0.645,-0.334
ACTCGGAGGACAAAGGTAAGAGCTACGCCAGTGA,0.286,-0.0365,-0.619,-1.09,0.21,-0.339,-0.386,-0.0753,-0.128,1.17,0.319,1.08,1.1,0.376,0.494,0.863,-0.169,-0.2
AGAATGAGGTTACCAAAGATCAGTGAAACGCTTG,4.06,3.2,1.32,0.399,0.652,1.56,0.0456,1.9,0.395,2.06,0.66,2.09,1.51,1.14,2.67,2.65,0.639,0.206
GATACAGGGTCAAGGCCAGAATACGCGTATTGAT,2.36,4.04,0.884,0.396,2.82,3.9,0.4,4.79,0.95,4.6,3.49,5.5,4.93,2.08,5.95,3.62,1.21,1.6
TCTAGCAGGCCATAGGGTCACTCAAGAGGTACGG,1.23,1.69,-1.22,-0.48,0.644,2.43,-0.246,3.69,0.229,2.75,3.27,3.6,2.95,0.333,3.87,3.25,1.93,1.64
CCTTACAGGTCACGAGGTTATAGCACGACGAGCG,5.46,6.09,1.32,1.39,3.54,4.58,0.719,5.38,1.27,5.31,4.51,6.3,6.12,2.77,6.64,3.98,1.85,2.48
CAAACTAGGTCACGAAAGGTCAAATTCGAATGAC,8.4,9.14,3.89,2.38,4.71,7.07,2.34,7.31,2.58,6,5.85,7.7,8.41,2.5,8.21,5.14,2.56,3.46
ATATCTAGGTAAAAGTTCAGTGAATCCCGAGGAT,6,6.34,1.91,1.42,1.87,2.33,1.9,1.6,1.5,2.56,2.58,2.11,2.05,0.832,1.62,1.38,0.52,2.01
CGTCGAAGGTCAATGCTAGGTCAGTGAAAGCATT,2.56,3.93,-0.174,-1.09,4.55,4.73,0.726,6.43,0.867,5.19,5.11,7.62,6.84,2.5,5.4,4.28,1.03,1.91
ATCGAAAGGTCGTGAAGTGAGTATACAGAAAGGC,0.0713,1.76,1.63,1.88,1.75,2.66,0.278,3.39,1.2,3.73,2.17,3.85,3.56,1.38,4.35,2.18,0.0261,1.02
CGTCAAAGTTCAAGGTAAAGTAACAGAAAGCAGC,0.433,1.82,0.69,0.346,2.5,3.99,2.2,3.47,1.3,4.95,3.36,5.19,6.06,4.04,4.17,2.5,0.503,2.89
GCTATTAGGTGAAAGGGCAACCGAATGATTCTCG,6.66,6.05,0.769,0.0827,1.6,1.48,0.0465,2.47,0.772,2.48,2.47,2.34,1.75,0.924,2.35,2.04,0.498,0.381
TCTAGTTCGTCACGGAGGTCACACACGACGGGTA,1.52,2.15,0.73,0.867,6.1,5.15,2.64,5.11,2.71,3.83,4.28,4.52,4.04,2.51,4.68,3.67,2.73,3.58
CAAACTAGGTCAAAGGTCAACGTCGAGCCAACCA,8.88,9.1,3.12,5.08,10.7,7.11,1.82,9.16,5.04,5.88,5.12,8.91,7.98,2.88,10.3,4.98,2.1,2.86
CCTTACGGGTCACTTACAGGTTATAGCATTTGGA,3.22,3.45,0.739,0.78,2.43,3.37,0.26,4.24,1.28,3.65,3.2,5.65,4.51,2.19,4.62,2.95,0.577,1.66
CCTTACGGGTCAGGAGGTTATAGCACGACGAGCG,1.26,2.77,0.0175,-0.373,1.97,2.86,0.19,4.14,0.79,3.63,3.15,4.9,4.22,-0.195,4.96,2.37,0.0139,0.418

Sequence,PBM binding z-score [1],PBM binding z-score [2],PBM binding z-score [3],PBM binding z-score [4],PBM binding z-score [5],PBM binding z-score [6],PBM binding z-score [7],PBM binding z-score [8],PBM binding z-score [9],PBM binding z-score [10],PBM binding z-score [11],PBM binding z-score [12],PBM binding z-score [13],PBM binding z-score [14],PBM binding z-score [15],PBM binding z-score [16],PBM binding z-score [17],PBM binding z-score [18]
ATACGTAGGTTATCGGGTCATTCAGTTTGCGCAT,3.06,3.95,1.74,0.954,2.79,3.74,8.01,3.84,0.759,2.59,2.77,3.41,2.36,1.77,3.41,3.18,2.93,3.86
ATAGAAAGGTCGAAGGTGAGTATACCCACCCGAA,0.0338,2.05,1.17,0.496,1.85,2.82,0.22,4.08,0.667,3.64,2.36,4.23,3.8,0.55,4.9,2,0.0452,0.757
CAAACTAGGTCAAAGGTCAAAGACGAGCCAACCA,8.8,9.63,6.19,7.03,8.08,7.17,1.87,9.19,4.59,5.96,5.19,9.13,7.66,2.8,10.6,4.79,1.57,3.33
CTAACTAGGTCACAGAGGTCAAAGTCCGTGCGTA,8.94,9.17,7.21,5.22,4.09,6.74,12.1,7.31,3.9,5.32,5.46,7.35,7.81,3.52,7.99,4.64,3.13,7.07
TGAATGAGGTTTAAGATCAGGGAACGTGGCGTCG,-0.249,0.242,0.0033,-0.732,-0.165,-0.2,-0.311,-0.216,-0.194,0.0151,-0.403,0.0866,0.0198,-0.0681,0.388,0.0282,-0.624,-0.231
CGTCCAAGGTCAGCAGGTGAGTGAAAGCGACGTG,2.8,3,-0.33,-0.746,3.15,2.41,0.206,3.32,0.593,4.87,3.84,5.23,6.27,2.47,3.87,3.28,1.95,0.692
CCTACTGGGCGATTCAGAGGTCATTGATCATATG,1.07,1.23,-1.35,-0.572,1.38,4.37,1.7,4.25,0.31,2.53,3.62,3.12,2.1,0.873,3.28,2.83,0.887,2.83
CCAGACAGGTGAAAGGTAACTCACTCTGGTACGC,2.36,3.27,-0.16,0.145,1.28,0.983,0.186,1.84,0.159,1.26,0.88,1.34,0.948,0.0725,2.37,1.03,-0.0395,-0.0544
TCTAGTTGGTCACGGGGGTCACACACGACGGGTA,3.49,5.43,6.78,6.87,4.67,5.72,2.32,6.59,2,4.07,4.5,6.36,5.7,2.07,6.5,4.03,3.01,4.15
ACTTGGAGGACAAAGGTCAGAGCTACGCCAGTGA,2.6,5.22,1.39,1.18,4.64,4.33,0.449,5.83,2.6,4.72,4.32,6.26,5.66,1.71,5.24,3.55,0.496,1.62
CGGACTGGGGCAAAGGTTACCATACTCAGTACGA,6.11,6.8,0.377,0.924,1.68,2.76,-0.252,3.88,0.372,2.42,2.31,3.75,1.9,0.0322,3.79,2.1,0.079,0.18
ATATGTAGGTTATCGGGTCATTCATTTTGCGCAT,7.75,7.84,5.27,4.21,4.1,3.39,1.23,3.75,2.1,2.43,3.18,3.28,2.49,1.65,3.49,3.53,2.79,3
CCTAGTTGGTCAAGGTCACGCACGCTATAGGTAC,2.54,3.78,0.403,0.558,3.73,4.64,2.27,4.99,2.21,4.31,4.81,5.21,5.57,1.94,5.65,4.06,4.48,3.96
ATATGTAGGTTAGCTGGAGTCATTCAGACTAGGC,6.03,6.03,1.63,1.57,0.988,0.231,-0.186,0.556,0.257,0.61,0.259,0.523,0.683,-0.228,0.583,0.807,-0.355,-0.00881
AGATTGAGGTTACCAAAGATCAGGGAAACGCTTG,3.1,2.54,0.865,-0.0178,0.218,1.5,-0.393,2,0.127,2.24,0.91,2.15,1.94,1.36,2.81,2.91,1,0.381

# Reference: the supplement of paper PMC6555819
